HttQ103 aggreg – reduces HttQ103-GFP aggregates in PC12 cells; Potency, µM (highest dose often 46.1 µM), without a hit: at the highest dose activity change, negative = inhibition, hits mostly inhibitors; PC12 HttQ103-GFP aggregates, Acumen cytometry, 40 h; 220,000 compounds, 1.1% hits; further: potency means the concentration at half of the fitted maximal effect; on the % scale 0 is the no-effect control and ±100 the full control effect; nearly all actives have a fitted effect of over 60% in size
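Huntingtin Q103 exon 1–GFP aggregates in induced PC12 cells (100 nM tebufenozide) were quantified by cytometry from lysates, with compounds dosed in titration.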
CBFb RUNX1 block – blocks binding between human CBF-beta and RUNX1 | AlphaScreen CBFb-His/RUNX1-biotin binding, biochemical | Potency, µM (doses to about 59.8 µM), without a hit: top-dose activity, negative = inhibition, hits mostly inhibitors | 230,000 tested, under 10 active | AID 1477; further: % of control where 0% means no effect
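AlphaScreen proximity signal reports loss of binding between His-tagged CBF-beta and biotin-labelled RUNX1, each at 30 nM. Proteins are pre-associated for 20 minutes, compounds added for 15 minutes, then beads for 90 minutes, all at ambient temperature.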
HTT ATP protect – Huntington cell model cytoprotection by ATP luminescence. 230,000 compounds, 0.14% hits. Potency, µM (highest dose often 56.4 µM), for inactives: cytoprotection (ATP increase), most hits filed as activators. PC12 HTT-Q103 induced, cytoprotection, ATP luminescence, 40 h; further: potency means the concentration at half of the fitted maximal effect; % of control where 0% means no effect; nearly all actives have a fitted effect of over 45% in size
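Stable PC12 Q103-GFP cells in serum-supplemented, phenol red-free DMEM; induction by tebufenozide at 100 nM final; compound dose series; cell viability quantified luminescently from ATP.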
PNC inhibitor – perinucleolar compartment assembly inhibition; activity change (PNC), negative = inhibition, % at 10 µM; AID 2417; 140,000 compounds, 3.1% hits; PC3M PTB-GFP, PNC prevalence imaging, 16 h; stronger effect = lower value;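 active means readout at or below -70, meaning at least 70% loss of cells showing the perinucleolar compartment, a nuclear body marking cancer cells; inconclusive means readout between -30 and a set limit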;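 further: plate controls were DMSO wells for no effect and camptothecin positive control wells for full effect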
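PC3M cells stably expressing PTB-GFP, 750–1000 cells/well, treated 16 h at 37 °C with compound (23 nl of library stock), in duplicate. After paraformaldehyde fixation and Hoechst stain, imaged at 20x; PNC prevalence scored by image analysis.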
ALDH1A1 block – inhibitors of human aldehyde dehydrogenase 1A1. P00352. Purified ALDH1A1, NADH fluorescence, propionaldehyde substrate. Potency, µM (top dose mostly 75.3 µM), without a hit: top-dose activity, negative = inhibition, usual class: inhibitors. 220,000 compounds, 7.3% hits. AID 1030; active means well fitted inhibition curve with a large enough effect, not every such curve was filed as active; inconclusive means small, poorly fitted or top-dose-only effect, or another doubt; inactive means no such curve, though single readings can be large or run the other way;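 further: potency means the concentration at half of the fitted maximal effect; plate controls were no enzyme wells and a reference inhibitor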
Target sequence (P00352 whole entry, looked up): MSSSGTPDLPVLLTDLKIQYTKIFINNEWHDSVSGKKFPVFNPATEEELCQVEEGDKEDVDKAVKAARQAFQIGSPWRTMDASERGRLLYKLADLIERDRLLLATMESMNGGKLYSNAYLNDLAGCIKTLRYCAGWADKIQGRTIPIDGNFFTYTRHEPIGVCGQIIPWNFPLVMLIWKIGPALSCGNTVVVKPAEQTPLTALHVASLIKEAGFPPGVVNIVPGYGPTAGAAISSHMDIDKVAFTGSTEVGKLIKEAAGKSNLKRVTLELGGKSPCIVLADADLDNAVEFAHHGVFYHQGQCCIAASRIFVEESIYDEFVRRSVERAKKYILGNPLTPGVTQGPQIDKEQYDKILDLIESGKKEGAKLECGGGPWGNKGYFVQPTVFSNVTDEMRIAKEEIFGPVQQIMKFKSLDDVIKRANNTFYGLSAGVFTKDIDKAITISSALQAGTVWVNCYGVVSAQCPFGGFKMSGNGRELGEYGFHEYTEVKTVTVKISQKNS
HPGD block – blocks human HPGD enzyme activity | purified HPGD, NADH fluorescence kinetic, PGE2 substrate | Potency, µM, for the others: at the top dose activity change, negative = inhibition, actives largely listed as inhibitors | 150,000 compounds, 4.3% hits | AID 894; active means well fitted inhibition curve with a large enough effect, not every such curve was filed as active; inconclusive means small, poorly fitted or top-dose-only effect, or another doubt; inactive means no such curve, though single readings can be large or run the other way; further: potency means the concentration at half of the fitted maximal effect; on the % scale 0 is the no-effect control and ±100 the full control effect
Target sequence (P15428 whole entry, looked up): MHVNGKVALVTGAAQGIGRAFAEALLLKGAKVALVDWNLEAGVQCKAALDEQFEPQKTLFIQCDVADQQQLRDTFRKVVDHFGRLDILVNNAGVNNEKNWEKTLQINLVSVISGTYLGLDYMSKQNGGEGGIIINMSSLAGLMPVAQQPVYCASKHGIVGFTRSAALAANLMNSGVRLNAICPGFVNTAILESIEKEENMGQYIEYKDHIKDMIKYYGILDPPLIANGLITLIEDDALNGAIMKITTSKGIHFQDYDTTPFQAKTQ
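NADH formation kinetics: reaction with 30 uM PGE2 and 1 mM NAD+ (final), 20 nM enzyme, Tris-HCl pH 8 with Tween 20, after 15 min compound preincubation at room temperature. Fluorescence change, last versus first of five reads.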
Starred values were filed as active, the others as inactive; ? = inconclusive; . = no result shown; [ ] = remark or other dose. Rows were chosen to be rich in hits. Some 11% of all compounds tested hit in one or more screens of this group. Unless noted, the call rests on the fitted dose curve; in most records, active means well fitted curve in the direction sought with a large enough effect; inconclusive means small, poorly fitted or top-dose-only effect, or another doubt; inactive means no such curve, though single readings can be large; an effect the other way counts as inactive or inconclusive.

SMILES	HttQ103 aggreg	CBFb RUNX1 block	HTT ATP protect	PNC inhibitor	ALDH1A1 block	HPGD block
Cc1ccccc1CN1CCN(CC2CC3C=CC2C3)CC1 (configuration not stated)	-4.4%	0.0%	-16.5%	45.5	-8.6%	2.5%
c1ccc(Cc2nnc3sc(-c4cccs4)nn23)cc1	24.1%	?	-28.2%[0.074 µM]	-25.9	2.82µM*	8.91µM*
Cn1c(-c2ccc3c(c2)OCO3)cnc1NCc1cccc(Cl)c1	-17.7%	-9.9%	-13.9%	7.1	14.1µM*	?
CCn1c2ccccc2c2nnc(NN)nc21	-7.9%	?	-23.0%[10 µM]	30.0	15.8µM*	-16.3%
O=C1C=CC(O)(c2cc(=O)c3c(O)cc(O)cc3o2)C=C1	?	6.7%[2.36 µM]	.	-118.9*	-2.0%	-7.7%
COc1cccc(-c2ccc3ncnc(N(C)C)c3c2)c1	.	.	-212.6%	.	29.2%	.
COc1ccc(CCNC(=O)CCCOc2ccc(C)cc2)cc1OC	0.8%	-12.8%	-12.0%[10 µM]	15.4	28.2µM*	-22.4%
CC(CN1CCOCC1)OC(=O)c1ccccc1 (configuration not stated)	-23.0%[9.22 µM]	-9.6%	-20.5%[10 µM]	.	13.3%	.
CC(C)Oc1cc(O)c2c(c1)OCC=C2CCC(=O)O	.	.	9.7%[10 µM]	.	-1.8%[13.5 µM]	-6.5%
CCOC(=O)c1sc2nc3c(SCCC#N)cc(C(=O)c4cc(F)ccc4O)cn3c(=O)c2c1C	20.0%	-2.2%	15.9%[10 µM]	-13.7	-11.9%	-11.5%
Cc1c(C(=O)Nc2ccccc2)cn2c(nc3ccccc32)c1C#N	-17.5%	-0.3%	-2.9%[0.074 µM]	-80.1*	?	-15.9%
Cn1c(=O)n(CCc2ccccc2)c(=O)c2c1nc1n2CCCN1c1ccc(F)cc1	.	.	-9.9%[0.074 µM]	.	.	.
O=C1c2ccccc2C(=O)N1OCc1ccccc1[N+](=O)[O-]	?	19.9%	-41.5%	.	25.1µM*	.
CCOC(=O)c1c(NC(=O)COC(=O)Cn2cnc3ccccc32)sc2c1CCC(C)C2 (configuration not stated)	4.5%	-6.9%	5.9%[10 µM]	22.7	7.94µM*	-25.2%
CCOC(=O)CC1C(=O)NCCN1C(=O)c1cc2c(=O)n3cccc(C)c3nc2s1 (configuration not stated)	1.8%	0.9%	-16.8%	21.7	?	?
O=C(CN1CCC(n2nnc3cc(F)ccc32)CC1)NCc1ccco1	-6.7%	?	3.9%	-118.5*	14.1µM*	-20.5%
O=C1c2sc3nc4n(c(=O)c3c2CCC1Br)CCCCC4 (configuration not stated)	-6.9%	-1.0%	-35.8%	1.7	8.91µM*	12.6µM*
CC(C)(C)OC(=O)NCCc1nnc(SCc2ccccc2Cl)o1	-26.5%	6.9%	-2.3%	7.2	-2.4%	-8.2%
O=C(/C=C/c1ccccc1)NCCSCc1ccccc1Cl	-17.3%	9.1%	3.2%[10 µM]	-91.1*	2.24µM*	10µM*
CCN(CC)S(=O)(=O)c1ccc(-c2nnco2)cc1	-29.2%	1.7%	1.5%[10 µM]	-100.0*	-2.2%	-9.7%
COC(=O)c1ccc(-c2ccc(/C=N/N3C(=O)C4C5C=CC(C6CC56)C4C3=O)o2)cc1 (configuration not stated)	-11.7%	-15.9%	.	-0.7	384.6%	14.1µM*
COc1ccccc1NC(=O)CCS(=O)(=O)c1ccccc1	0.8%[9.22 µM]	0.6%	-0.2%[10 µM]	.	-2.9%	.
O=C(Nc1nc(-c2ccccn2)cs1)c1ccc(Cl)s1	0.891µM*	-3.8%	-95.0%[10 µM]	?	?	-21.2%
O=C(NC(=S)NNC(=O)c1ccc(Cl)cc1Cl)c1cccnc1	6.1%	-21.0%	.	?	23.8µM*	?
CC(=O)Nc1ccc(S(=O)(=O)N2CCN(CCC#N)CC2)cc1	-0.8%	4.8%	-4.4%[10 µM]	2.3	-1.3%	0.1%
SMILES	HttQ103 aggreg	CBFb RUNX1 block	HTT ATP protect	PNC inhibitor	ALDH1A1 block	HPGD block
c1cncc(-c2cncnc2NC2CCNCC2)c1	.	.	14.9%	.	25.1µM*	.
O=C(NCc1nc2ccccc2[nH]1)[C@H]1C[C@@H]1[C@H](NP(=O)(c1ccccc1)c1ccccc1)c1ccccc1	.	10.2%	0.6%	.	-9.2%	-9.5%
Cc1cc(O)ccc1N/C=C1\CCCC1=O	?	2.2%	1.7%[10 µM]	-2.8	12.6µM*	?
O=C1S/C(=C\c2ccc(O)c([N+](=O)[O-])c2)C(=O)N1Cc1cccc([N+](=O)[O-])c1	0.0%[9.22 µM]	-24.8%	-8.0%[10 µM]	.	?	.
O=C(NC1CCCCCCC1)C1c2ccccc2C(=O)N1Cc1cccs1 (configuration not stated)	6.3%	6.9%	-22.3%[10 µM]	24.3	-0.2%	-0.8%
CCC(O)CNC(=O)CCc1nnc(C2(c3ccc(Cl)cc3)CCC2)o1 (configuration not stated)	2.0%[9.22 µM]	11.3%	7.3%[10 µM]	.	2.9%	.
CCOC(=O)CN(C)C(=O)C1CC(CO[Si](C)(C)C(C)(C)C)=CN1C(=O)OC(C)(C)C (configuration not stated)	.	15.4%	.	.	.	.
CC(C)C(=O)NC(=O)C1CCCN1C(=O)/C=C/c1ccccc1 (configuration not stated)	.	11.4%[13.1 µM]	4.1%[10 µM]	.	-1.2%[13.5 µM]	.
O=C1Nc2ccccc2SC(c2ccccc2)C1O (configuration not stated)	9.5%[9.22 µM]	-13.0%	23.7%	?	-13.3%	28.2µM*
COC(CC(=O)NNC(=S)Nc1ccc(Cl)cc1)OC	23.2%	-14.3%	-50.9%	.	-4.1%	.
O=c1oc2ccccc2nc1/C=C(O)/C=C\c1ccccc1	?	-9.8%	-1.4%[10 µM]	-28.8	12.6µM*	-15.3%
COC(=O)[C@@]1(Cc2ccc(F)cc2)[C@H]2c3cc(C(=O)N(C)C)n(Cc4ccc(C(F)(F)F)nc4)c3C[C@H]2CN1C(=O)c1ccccc1	.	6.6%	9.5%	.	-1.2%	-14.3%
Cc1nc(SCC(=O)NCCc2ccccc2)c2oc3ccccc3c2n1	-0.9%	11.7%	-19.3%	-99.8*	-1.0%	-20.3%
O=C(CCCc1nc(-c2ccccc2)no1)Nc1cccnc1	-8.7%	-0.1%	-1.3%[0.074 µM]	-8.6	-4.2%	-3.8%
O=C(CSC1=NC2(CCCCCC2)N=C1c1ccccc1)Nc1ccc2c(c1)OCCO2	6.0%	-12.1%[2.36 µM]	.	-118.9*	22.4µM*	-14.3%
Cc1noc(C)c1C(=O)N1CCC(C(=O)c2ccc(F)cc2F)CC1	-3.9%[9.22 µM]	3.7%	11.0%[10 µM]	.	7.7%	.
Cc1ccc(-n2nc3c(n2)/C(=N/O)CC/C3=N\O)cc1	1.7%	-5.3%	-31.4%[10 µM]	-100.0*	3.9%	-18.8%
Cc1ccc(-c2c(C(=O)N(C)Cc3ccccc3)oc(=O)c3ccccc23)cc1	17.1%	-3.3%	11.1%[10 µM]	27.8	1.78µM*	-12.9%
CCCSc1ncnc2c1oc1ccccc12	-9.9%	9.1%	-36.3%	24.1	?	20µM*

Bioassay records from PubChem BioAssay.
